According to PubChem BioAssay (NCI):
This is part of a sample that, as a whole, favours compounds with a hit. Of some 83,000 tested, about 20% had one in any assay.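 Negative percent growth values reflect cell death: -40 means 40% of the cells present at the start died, and -100 means all died.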 Values without a mark were called inactive. Calls of active or inactive are those of the source. The calls were made as follows: active = growth percent below 10; inactive = the rest.

Columns and labels:
Experiment in all cases: NCI-60 one-dose screen, 48 h (100 = growth as untreated, 0 = no growth, -100 = all killed)
Settings in all cases: 10 µM unless noted
NCI-H23 lung = system: NCI-H23 lung
NCI-H226 lung = system: NCI-H226 lung
NCI-H322M lung = system: NCI-H322M lung
HOP-62 NSCLC = system: HOP-62 NSCLC
NCI-H460 lung = system: NCI-H460 lung
NCI-H522 lung = system: NCI-H522 lung
A549/ATCC NSCLC = system: A549/ATCC NSCLC
786-0 renal = system: 786-0 renal
DU-145 prostate = system: DU-145 prostate
K-562 leukemia = system: K-562 leukemia
MALME-3M melanoma = system: MALME-3M melanoma
MDA-MB-231 breast = system: MDA-MB-231 breast
RXF 393 renal = system: RXF 393 renal
SF-268 CNS = system: SF-268 CNS
SF-295 CNS = system: SF-295 CNS
SF-539 CNS = system: SF-539 CNS
UACC-257 melanoma = system: UACC-257 melanoma
M14 melanoma = system: M14 melanoma
COLO 205 colon = system: COLO 205 colon

Compound | growth (NCI-H23 lung) | growth (NCI-H226 lung) | growth (NCI-H322M lung) | growth (HOP-62 NSCLC) | growth (NCI-H460 lung) | growth (NCI-H522 lung) | growth (A549/ATCC NSCLC) | growth (786-0 renal) | growth (DU-145 prostate) | growth (K-562 leukemia) | growth (MALME-3M melanoma) [%] | growth (MDA-MB-231 breast) | growth (RXF 393 renal) | growth (SF-268 CNS) | growth (SF-295 CNS) | growth (SF-539 CNS) | growth (UACC-257 melanoma) | growth (M14 melanoma) | growth (COLO 205 colon)
CC1(COc2ccc3ncc(C#Cc4cncc(C(=O)Nc5cccc(C(F)(F)F)c5)c4)n3n2)COC1 | 60.9% | 25% | 95.9% | 63.7% | 85.4% | 75.5% | 88.3% | 97.9% | 91.1% | 47.8% | 71.1 | 44.5% | -4.67% (active) | 76.1% | 79.6% | 60.1% | 98.1% | 78% | 
O=C(CCn1cc[n+](CC(=O)c2ccc(-c3ccccc3)cc2)c1)Nc1cccc2cccnc12 | 81.1% | 83.3% | 92.2% | 102% | 91.9% | 48% | 94.4% | 97.7% | 90.9% | 45.9% |  | 65.1% | 90.5% | 72.2% | 100% | 80.8% | 40.9% | 82.3% | 
CC(C)(C)c1ccc(CC(=O)Nc2sc3c(c2C(N)=O)CCC(=O)C3)cc1 | 7.26% (active) | 11.4% | 44% | 30.5% | 6.79% (active) | -49.3% (active) | 17.1% | 29.1% | 26.4% |  |  | -20.2% (active) | -12.5% (active) | 26% | 10.1% | -36.4% (active) | -10.8% (active) | 7.16% (active) | 
CC(C)(C)c1ccc(C(=O)Nc2nc3ccc(O)cc3s2)cc1 | 54.8% | 53.5% | 54.8% | 82.9% | 19.1% | 52.6% | 38.4% | 2.03% (active) | 48.2% | 8.79% (active) |  | 69.5% | 46.3% | 55.9% | 3.43% (active) | 38.1% | 31.8% | 14.3% | 8.14% (active)
COc1ccc(-c2nc3cccc(O)c3c(=O)n2Cc2ccccc2)cc1COc1ccc(NC(C)=O)cc1 | 62.5% [3 µM] | 56.2% [3 µM] | 67.6% [3 µM] | 43.6% [3 µM] | 4.9% [3 µM] (active) | 52.5% [3 µM] | 44.9% [3 µM] | 54.7% [3 µM] | 50.2% [3 µM] | 18.9% [3 µM] |  | 64.2% [3 µM] | 52.6% [3 µM] | 58.2% [3 µM] | 23.8% [3 µM] | 40.1% [3 µM] | 67.2% [3 µM] | 53.8% [3 µM] | 49.8% [3 µM]
Cn1cc(-c2nc(N)nnc2-c2c[nH]c3ccc(Br)cc23)c2cc(Br)ccc21 | 48.7% | 79.9% | 68.4% | 59.6% | 17.3% | 11.6% | 49.7% | 51.1% | 64.8% | 12.2% | 43 | 62.5% | 39.8% | 61.3% | 11.7% | 43.8% | 82.9% | 20.7% | 
COc1cc2nc(Cl)nc(Nc3cccc(C4=Nc5c(N)nc(N)nc5NC(c5ccccc5)C4)c3)c2cc1OC (configuration not stated) | 83.5% | 86.9% | 92.9% | 39.6% | 87.4% | 76.5% | 87.5% | 77.5% | 85.9% | 6.71% (active) |  | 90.4% | 84.5% | 84.3% | 75.8% | 99.8% | 108% | 90.1% | 
C#C[C@]1(O)CC[C@H]2[C@@H]3CC=C4c5sc(-c6ccc7c(c6)OCO7)nc5CC[C@]4(C)[C@H]3CC[C@@]21C | 6.36% (active) | 32.3% | 37.1% | 11.2% | -26.2% (active) | 2.16% (active) | 6.31% (active) | -28.9% (active) | 20.1% | 32.6% |  | 51.8% | -49.3% (active) | 51.7% | -47.7% (active) | -36.6% (active) | 17.7% | 6.34% (active) | 
CC(C)(C)c1ccc(C(=O)Nc2sc3c(c2C(N)=O)CCC(O)C3)cc1 (configuration not stated) | 66.5% | 68.7% | 58.1% | 63% | 17% | 31.2% | 39.6% | 15.4% | 58.6% | 6.74% (active) |  | 65.6% | 44.5% | 63.2% | -1.38% (active) | 23.3% | 36.8% | -3.35% (active) | 6.84% (active)
